# ± gives the standard deviation.
# Columns and labels:
# Details in all cases: modulator concentration 10 µM
# [1] = system: RAW-Dual (murine macrophage reporter line); experiment: NF-kB reporter (SEAP) activity fold change vs agonist alone; higher = enhanced NF-kB activity
# How it was run: (§1)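 RAW-Dual murine macrophage reporter cells were seeded at 50 000 per well in 384-well plates and pre-incubated 1 hour at 37 °C with compound pin-transferred to 10 μM final. After 1 hour, a PRR agonist was added and cells incubated overnight. Supernatant NF-κB (SEAP, QUANTI-Blue, 620 nm absorbance) and IRF (Lucia luciferase, QUANTI-Luc, luminescence) signals were divided by the mean agonist-only control on the same plate to give fold change. Two replicate plates were averaged, with errors by propagation.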
# [2] = system: RAW-Dual (murine macrophage reporter line); experiment: IRF reporter (Lucia luciferase) activity fold change vs agonist alone; higher = enhanced IRF activity
# How it was run: as §1
# [3] = system: RAW-Dual (murine macrophage reporter line); experiment: viability score (confluency relative to resting cells, overnight) (fraction); higher = more viable, active = viable (0.7 or more)
# How it was run: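 Two confluency masks, generated with IncuCyte software over all imaged wells, were applied to IncuCyte images of RAW-Dual macrophages. The cells, in 384-well plates, had been exposed overnight to 10 μM final compound. The viability score is confluency as a fraction of resting cells, and a compound met the cutoff only with both masks above 70% of resting cells.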
# [4] = agonist: CpG ODN 1826 0.5 ug/mL
SMILES,"NF-kB reporter [1, 4]",NF-kB reporter ([1]; agonist: LPS 0.1 ug/mL),NF-kB reporter ([1]; agonist: MPLA […]),IRF reporter ([2]; agonist: 3'3'-cGAMP 10 ug/mL),IRF reporter ([2]; agonist: LPS 0.1 ug/mL),IRF reporter ([2]; agonist: MPLA […]),viability score [3]
COc1ccc2ncc(S(=O)(=O)c3ccccc3)c(N3CCN(c4ccccc4)CC3)c2c1,0.611 ± 0.034,0.924 ± 0.068,1.14 ± 0.13,1.05 ± 0.036,1.4 ± 0.16,1.13 ± 0.14,0.981 (active)
COc1ccc(-c2oc3ccc(OC)cc3c2C(=O)Nc2ccccc2C)cc1,0.917 ± 0.047,1.17 ± 0.092,0.959 ± 0.073,1 ± 0.055,1.1 ± 0.073,1.12 ± 0.11,1 (active)
COc1ccc(CCNc2nnc(Cc3ccc(Cl)cc3)c(=O)[nH]2)cc1OC,0.928 ± 0.068,1.1 ± 0.089,0.877 ± 0.11,0.977 ± 0.05,1.07 ± 0.065,1.04 ± 0.08,1.02 (active)
CCOC(=O)C1=C(CC)NC2=C(C(=O)CCC2)C1c1ccccc1I (configuration not stated),0.996 ± 0.11,1.02 ± 0.13,0.982 ± 0.1,0.921 ± 0.032,1.27 ± 0.16,1.05 ± 0.19,0.975 (active)
CCOC(=O)C1=C(C)OC(N)=C(C#N)C1c1ccc(O)c(OCC)c1 (configuration not stated),1.19 ± 0.075,1.04 ± 0.064,1.07 ± 0.099,0.939 ± 0.038,1.31 ± 0.12,1.16 ± 0.11,1.01 (active)
CC(C)(C(=O)c1cccnc1)c1cccnc1 [Prestw-904],1.05 ± 0.092,0.894 ± 0.073,0.939 ± 0.057,0.995 ± 0.054,0.956 ± 0.12,0.901 ± 0.23,0.997 (active)
CCc1nc2ccc(C(=O)NC3CCC(n4cccn4)CC3)cc2s1 (configuration not stated),1.02 ± 0.098,1.04 ± 0.082,1.03 ± 0.054,0.959 ± 0.047,0.964 ± 0.045,0.925 ± 0.14,1 (active)
O=C(NC(=S)c1c(-c2ccccc2)cc2ccccn12)c1ccccc1,0.746 ± 0.058,0.786 ± 0.038,0.883 ± 0.078,0.516 ± 0.03,1.18 ± 0.086,1.36 ± 0.18,1.01 (active)
CSc1ccccc1NC(=O)C1CCCN(c2ccc(-n3cncn3)nn2)C1 (configuration not stated),0.991 ± 0.073,1.04 ± 0.099,1.18 ± 0.063,0.973 ± 0.077,1.23 ± 0.22,1.43 ± 0.37,0.995 (active)
C=CCN1C(=O)C(=C2SC(=S)N(C)C2=O)c2ccccc21,0.76 ± 0.072,0.833 ± 0.085,1.03 ± 0.12,0.971 ± 0.05,1.33 ± 0.078,1.42 ± 0.15,0.997 (active)
CN1CCN(C2CC(=O)N(c3ccc(N4CCOCC4)cc3)C2=O)CC1 (configuration not stated),0.963 ± 0.079,0.945 ± 0.096,0.864 ± 0.065,1.01 ± 0.025,1.37 ± 0.11,1.13 ± 0.29,1.01 (active)
C#Cc1cccc(Nc2ncnc3cc4c(cc23)OCCOCCOCCO4)c1,0.937 ± 0.043,1 ± 0.11,1.11 ± 0.093,1.02 ± 0.05,1.2 ± 0.17,1.39 ± 0.36,1.02 (active)
CCCCSc1nnc2c(n1)OC(c1cccc(F)c1)Nc1ccc(Br)cc1-2 (configuration not stated),1.07 ± 0.18,1.01 ± 0.078,0.951 ± 0.083,0.914 ± 0.036,1.24 ± 0.13,1.13 ± 0.12,1 (active)
Cc1c(C(=O)ON=C(N)c2ccncc2)cccc1[N+](=O)[O-],1.01 ± 0.08,0.996 ± 0.06,0.851 ± 0.069,0.421 ± 0.031,1.33 ± 0.099,1.23 ± 0.16,0.992 (active)
O=C(NN=Cc1cccc(Cl)c1Cl)c1cc(O)cc(O)c1,1.02 ± 0.084,0.918 ± 0.092,1.07 ± 0.1,0.934 ± 0.079,1.19 ± 0.22,1.3 ± 0.22,1.04 (active)
COc1ccc(C=NNC(=O)C2COc3cc4ccccc4cc3O2)c(O)c1 (configuration not stated),0.993 ± 0.094,0.966 ± 0.054,0.98 ± 0.079,0.956 ± 0.031,1.31 ± 0.18,1.1 ± 0.15,1.01 (active)
CS(=O)(=O)O.Cc1c(O)cccc1C(=O)N[C@@H](CSc1ccccc1)[C@H](O)CN1C[C@H]2CCCC[C@H]2C[C@H]1C(=O)NC(C)(C)C,0.399 ± 0.017,0.968 ± 0.08,1.29 ± 0.07,1.09 ± 0.056,1.26 ± 0.29,1.32 ± 0.46,0.987 (active)
COc1ccccc1C(=O)Nc1ccc(Nc2ccc(-n3cccn3)nn2)cc1,2.27 ± 0.12,1.36 ± 0.12,1.91 ± 0.092,0.334 ± 0.017,1.45 ± 0.094,1.11 ± 0.1,0.721 (active)
Clc1cnc(NC2CCN(c3ncnc4c3CCCC4)CC2)nc1,0.969 ± 0.043,1.08 ± 0.089,1.55 ± 0.24,0.698 ± 0.032,1.16 ± 0.21,1.29 ± 0.47,0.954 (active)
COc1ccc(C)c2sc(=NC(=O)c3ccccc3)n(C)c12,1.16 ± 0.11,1.17 ± 0.06,2.25 ± 0.073,0.904 ± 0.05,0.969 ± 0.15,2.01 ± 0.31,0.99 (active)
CCCCCCCCCCC[C@@H](C[C@@H]1OC(=O)[C@H]1CCCCCC)OC(=O)[C@H](CC(C)C)NC=O,1.1 ± 0.083,0.92 ± 0.058,1.02 ± 0.044,1.04 ± 0.23,0.927 ± 0.048,0.923 ± 0.12,1 (active)
CCCCCOC(=O)COc1ccc(S(=O)(=O)c2ccc(OCC(=O)OCCCCC)cc2)cc1,0.959 ± 0.079,0.964 ± 0.094,1.12 ± 0.14,1.02 ± 0.032,1.33 ± 0.21,1.61 ± 0.25,1.03 (active)
c1ccc(CCn2c3ccccc3c3nnc(SCCN4CCOCC4)nc32)cc1,0.859 ± 0.067,0.912 ± 0.11,1.01 ± 0.091,0.697 ± 0.042,1.2 ± 0.13,1.33 ± 0.18,1.01 (active)
O=c1c(-c2ccccc2)coc2cc(O)ccc12,1.2 ± 0.089,1.09 ± 0.11,1.13 ± 0.049,0.886 ± 0.051,1 ± 0.11,0.973 ± 0.097,1 (active)
CCCC1=NN2C(=N)C(=Cc3cccc(OCc4ccccc4F)c3)C(=O)N=C2S1,0.983 ± 0.12,0.999 ± 0.1,0.972 ± 0.061,0.964 ± 0.064,1.6 ± 0.16,1.17 ± 0.097,1.01 (active)
Cc1c(OCC(=O)OC(C)C)ccc2c3c(c(=O)oc12)CCCC3,0.794 ± 0.063,0.883 ± 0.14,1.21 ± 0.12,0.949 ± 0.086,1.49 ± 0.095,1.71 ± 0.24,1.01 (active)

# — the supplement of paper PMC10646978
